High-throughput results from PubChem.
OPRM1-OPRD1 inv = mu-delta opioid heterodimer inverse agonism; P35372+P41143; cell-based MOR-DOR heterodimer luminescence; inhibition, % at 9.3 µM; hit rate 0.21% among 340,000; AID 504357; in the data active means inhibition above about 22%, passing the limit was not always enough;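 further: 0% = cells with DMSO and 100% = wells without cells with DMSO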
MOR-DOR ag-1 = OPRM1-OPRD1 heterodimerization agonism. P35372+P41143. cells, luminescence. activation, % at 9.3 µM. hit rate 0.3% among 340,000. AID 504326;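 further: 0% = vehicle-treated cells and 100% = reference agonist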
HTR5A ag ctr = HTR5A agonism, opioid heterodimer counter-screen; HTR5A agonist assay, luminescence, cell-based; activation, % at 9.3 µM; AID 504692; hit rate 0.61% among 340,000; P47898; in the data active means activation mostly above about 9.5%, no sharp cut-off; inactive means mostly below about 7.6%;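 further: 0% = cells with vehicle only and 100% = reference agonist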
Target sequence (P47898 whole entry, looked up): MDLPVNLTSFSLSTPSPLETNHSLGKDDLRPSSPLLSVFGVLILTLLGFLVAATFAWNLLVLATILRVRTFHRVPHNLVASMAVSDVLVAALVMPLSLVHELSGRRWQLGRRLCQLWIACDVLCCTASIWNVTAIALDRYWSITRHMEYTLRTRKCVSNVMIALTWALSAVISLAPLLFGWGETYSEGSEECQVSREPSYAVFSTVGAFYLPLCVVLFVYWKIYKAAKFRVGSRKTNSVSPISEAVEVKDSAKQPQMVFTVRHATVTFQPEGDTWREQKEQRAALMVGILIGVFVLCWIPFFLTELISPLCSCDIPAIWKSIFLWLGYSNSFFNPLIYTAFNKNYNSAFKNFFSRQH
HTR5A inv ctr = inverse agonist of human HTR5A in OPRM1-OPRD1 counter-screen. P47898. HTR5A cell line, luminescence, inverse agonism. inhibition, % at 9.3 µM. hit rate 0.083% among 340,000; in the data active means inhibition mostly above about 23%, no sharp cut-off; inactive means mostly below about 18%;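 further: 0% = cells with DMSO and 100% = no-cell wells with DMSO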
MOR-DOR ag-2 = opioid heterodimer agonism, HTR5A counter-screen. U2OS counter-screen cells, complementation luminescence, 3 h. shares compounds with HTR5A ag ctr. activation, % at 9.3 µM. hit rate 13% among 800
HTR5A ag conf = HTR5A (human) agonism, confirmation; shares compounds with HTR5A ag ctr; HTR5A agonist cell assay, luminescence; activation, % at 9.3 µM; hit rate 17% among 800; in the data active means activation above about 17%;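 further: 0% = cells with vehicle only and 100% = full reference agonist response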
* = called active by the depositor; . = no result given. The list is not random: actives were taken first. Their share in the collection is about 1.1%. Unless noted, no stated cut-off is given here; in the data, active means activation above about 18%; inactive means the rest.

SMILES	OPRM1-OPRD1 inv	MOR-DOR ag-1	HTR5A ag ctr	HTR5A inv ctr	MOR-DOR ag-2	HTR5A ag conf
CCn1c(N2CCN(C(=S)NC)CC2)nc2ccccc21	7	-1	24*	-24	2	2
COc1cc(-c2noc(CCCC(=O)Nc3cccnc3)n2)cc(OC)c1OC	20	-4	8	21	.	.
COc1ccc(C(=O)N/N=C/c2cc(Br)ccc2O)cc1OC	0	0	17*	-55	-1	-3
CCN(CC)c1c(-c2ccccc2)c2cc(C)ccc2[nH]c1=O	-12	2	27*	-68	5	2
CNc1ccccc(-c2ccc3ccccc3n2)c1=O	-14	3	15*	-111	0	39*
CN(c1ccccc1)S(=O)(=O)c1cccc(C(=O)NCCc2c[nH]c3ccccc23)c1	8	-2	27*	-73	57*	1
O=C(COc1coc(CN2CCc3ccccc3C2)cc1=O)Nc1ccc(F)cc1	4	-1	1	-2	.	.
O=C(COc1cccc2ccccc12)Nc1ccc(Cl)cc1C(=O)O	9	-2	45*	-134	2	46*
COc1ccc2[nH]cc(CCNC(=O)C3CC(=O)N(c4ccc(Cl)cc4)C3)c2c1 (stereo not drawn)	-12	2	33*	-87	1	0
CS(=O)(=O)C1=C(O)C(=O)N(CCCC(=O)O)C1c1ccccc1F (stereo not drawn)	1	0	16*	-43	0	7
CCn1c(C)nc2cc(C(=O)N/N=C/c3ccc(OC)c(O)c3)ccc21	-1	0	14*	-27	0	-1
O=C(Nc1ccc2c(c1)OCO2)C1COc2ccccc2O1 (stereo not drawn)	10	-2	4	4	.	.
CCCCCCCCCNC(=O)[C@H](NC(=O)COc1ccccc1)[C@@H]1NC(C(=O)OC)C(C)(C)S1 (stereo partly drawn)	11	-2	-1	13	.	.
Cc1ccccc1OCc1n(CC(=O)OC2CC(C)CCC2C(C)C)c2ccccc2[n+]1C (stereo not drawn)	-21	4	18*	-51	14	7
COc1ccc2c(c1)/C(=N/OC(=O)c1cccs1)CCC2	-26	4	22*	-117	3	31*
Cc1ccccc1Nc1nc(N)nc(CCl)n1	7	-1	6	-24	.	.
CS(=O)(=O)c1ccc(-c2nnc(NC(=O)C3=COCCO3)o2)cc1	8	-1	4	-5	.	.
CC(c1ccccc1)N1CC(C(=O)O)CC1=O (stereo not drawn)	0	0	4	-11	.	.
O=C(NC1CCCc2ccccc21)c1ccc([N+](=O)[O-])cc1 (stereo not drawn)	-9	2	2	12	.	.
COc1cccc2sc(N3CCN(C(=O)c4ccco4)CC3)nc12	16	-2	19*	-35	19*	14
O=C(c1ccc(N2CCCC2=O)cc1)N1CCN(c2cccc(C(F)(F)F)c2)CC1	15	-3	0	-1	.	.
O=C(c1ccc(Cl)c(S(=O)(=O)NCc2ccccc2)c1)N1CCN(c2ccccn2)CC1	2	0	21*	-45	1	14
O=C(COc1ncnc2ccccc12)Nc1cc([N+](=O)[O-])ccc1F	10	-2	19*	-57	2	1
CC1CCN(C(=O)CSc2nnc3c(n2)[nH]c2ccc(F)cc23)CC1	0	0	4	-9	.	.
CCOC(=O)C(=CNc1cc(OC)ccc1-n1cccc1)C(=O)OCC	-13	3	16*	-43	0	5
SMILES	OPRM1-OPRD1 inv	MOR-DOR ag-1	HTR5A ag ctr	HTR5A inv ctr	MOR-DOR ag-2	HTR5A ag conf
CC(=O)C1=C(C)NC(C)=C(C(C)=O)C1c1ccc(-c2ccccc2Cl)o1	4	-1	23*	-56	1	2
O=C(CSc1ccccc1)NCC1(N2CCCCC2)CCCCC1	6	-1	17*	-8	23*	6
COc1ccc(CNC(=O)C(c2ccc(C)o2)N(C(=O)c2snc(C(N)=O)c2N)c2ccccc2OC)cc1 (stereo not drawn)	3	0	-3	-1	.	.
c1cncc(-c2nc3ccccn3c2Nc2ccc3c(c2)OCCO3)c1	-13	2	30*	-65	1	-3
COc1ccc(Cn2c(C)nc3oc4cc(OC)ccc4c(=O)c3c2=O)cc1	10	-2	16*	-19	327*	3
COc1ccc(-c2csc(NC(=O)c3ccccc3NS(=O)(=O)c3ccc(F)c(F)c3)n2)cc1	5	-1	15*	-1	24*	8
O=C(COc1ccc2c(c1)OCO2)Nc1ccc2c(c1)oc1ccccc12	-18	3	16*	-58	6	8
Cc1nc(/N=C(\N)NC(=O)N2c3ccccc3Sc3ccccc32)nc2ccccc12	-8	1	3	10	.	.
CC(C)Oc1ccc(C(=O)Nc2ccc(N3CCCC3)cc2)cc1	-12	2	17*	3	1	3
O=C(OC(C(=O)O)C(OC(=O)c1ccccc1)C(=O)NCc1ccccc1)c1ccccc1 (stereo not drawn)	13	-2	-1	4	.	.
Cc1ccc(-c2nc(NC(=O)c3nn(C)cc3[N+](=O)[O-])sc2C)cc1C	-80	14	17*	2	24*	12
O=C(COC(=O)c1cnccn1)c1ccc([N+](=O)[O-])cc1	22	-4	-2	-20	.	.
Nc1ccc(-c2n[nH]c(=O)c3ccccc23)cc1N	-9	2	21*	-50	3	14
Oc1ccc2ccccc2c1-c1sc(Nc2ccccc2)n[n+]1-c1ccc(F)cc1	-31	5	2	-12	.	.
Cc1ccc2nc3c(c(Nc4ccc5c(c4)OCCO5)c2c1)CCC3	10	-2	41*	-190	2	60*
Cc1cc(C(=O)NCC(c2ccco2)N(C)C)no1 (stereo not drawn)	7	-1	-3	15	.	.
Cc1cccc(NC(NC(=O)c2cccnc2)C(Cl)(Cl)Cl)c1 (stereo not drawn)	-6	1	0	13	.	.
COc1ccccc1NCC(=O)N/N=C(\C)c1ccc(Br)s1	7	-1	46*	-103	6	36*
Cc1nc2cc(NC(=O)N3c4ccccc4CC3C)ccc2n1C (stereo not drawn)	14	-3	22*	-58	1	24*
COc1cc(/C=C2\SC(=O)N(CCN)C2=O)ccc1OS(=O)(=O)c1cc(C)ccc1C	-42	9	22*	-64	19*	15
CC(=O)Nc1ccc(CN2CCC(CO)(CCOc3ccccc3)CC2)cc1	-18	4	2	-6	.	.
O=C(NCCC(=O)N1CCN(c2ccccc2F)CC1)c1ccco1	10	-1	6	-19	.	.
N/C(=N\OC(=O)c1ccc(Cl)cc1Cl)c1cccnc1	-63	9	-1	2	.	.
CCc1ccc(/C=C/C(=O)c2cc(Br)ccc(=O)c2O)cc1	-33	6	17*	5	42*	5
CNC(=O)c1cc2cc(OC)ccc2n1CCN(Cc1ccccc1)Cc1ccccc1	-6	1	4	-10	.	.
